Hits are enriched below; roughly 17% of the tested compounds scored in any of these assays.
HepG2 tox: counter-screen for TGF-b inhibitors: cytotoxicity in HepG2 cells; Potency, µM (series often up to 46.1 µM), usual class: cytotoxic; HepG2 CAGA-GFP viability, ATP luminescence, 18 h; 0.76% of 410,000 active
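CellTiter-Glo luminescence gave cytotoxicity after 18 hours at 37 degrees C. The cells were HepG2 CAGA-GFP in 1% FBS DMEM, stimulated with 500 pg/mL TGF-beta after compound addition. %Activity was normalised to no-cell wells (complete cell-killing) and DMSO (no toxicity), and curves were fitted and classified.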
TDP1 cell noCPT: qHTS for Inhibitors of human tyrosyl-DNA phosphodiesterase 1 (TDP1): qHTS in cells in absence of CPT. DT40 Tdp1-/- hTDP1 cells, no CPT, ATP luminescence, 48 h. Potency, µM (titrated, usually from 46.2 µM), actives largely listed as inhibitors. 15% of 420,000 active. AID 686978, 2013; also: nearly all actives have a fitted effect of over 55% in size
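No-CPT arm: Tdp1-/-;hTDP1 DT40 cells (400/well) plus compounds, incubated ≥48 hr at 37 °C. Readout CellTiter-Glo luminescence.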
TDP1 cell CPT: growth inhibition of DT40 Tdp1-/-;hTDP1 cells with camptothecin (screen for TDP1 inhibitors); chicken DT40 Tdp1-/-;hTDP1 cells + 20 nM CPT, ATP luminescence, 48 h; 12% of 420,000 active; Potency, µM (series often up to 46.2 µM), usual class: inhibitors; also: nearly all actives have a fitted effect of over 55% in size
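Chicken DT40 Tdp1-/- cells stably complemented with human TDP1 were seeded at 400 cells/well in medium containing 20 nM camptothecin, exposed to pin-transferred compounds, and grown at 37 °C for at least 48 hr. Viability was read as ATP luminescence.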
TGFb SMAD3 inh: inhibitors of TGF-b signaling | Potency, µM (highest dose often 46.1 µM), most hits filed as inhibitors | 1.2% of 410,000 active | HepG2 CAGA-GFP TGF-b/SMAD3 reporter, GFP fluorescence, 18 h; TGF-beta stimulated, 500 pg/mL final; also: nearly all actives have a fitted effect of over 65% in size
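First, reporter cells (HEPG2 CAGA-GFP) rested 2 h at 37 degrees C. Next, compounds were pinned in and TGF-beta added to 500 pg/mL final. After 18 h, GFP was imaged per cell and summed per well.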
HT1080NT lethal: kills 2HG-producing HT-1080-NT fibrosarcoma cells | HT-1080-NT fibrosarcoma viability, CellTiter-Glo ATP luminescence, 48 h | Potency, µM (highest dose often 46.1 µM), hits mostly cytotoxic | 1.6% of 360,000 active;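 also: NT is the 2HG producing partner of a matched IDH1 knockdown line; nearly all actives have a fitted effect of over 55% in size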
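HT-1080-NT; 750 cells/well; 5% FBS RPMI; 48 h compound, 37 degrees C; CellTiter-Glo luminescence; curve fitting and curve-class assignment.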
HT1080 IDH1KD tx: toxicity to HT-1080 IDH1 knockdown cells (counter line) | HT-1080 IDH1 knockdown viability, ATP luminescence, 48 h | Potency, µM (highest dose often 46.1 µM), usual class: cytotoxic | 2% of 360,000 active
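After a 2 h attachment period, IDH1KD HT-1080 cells took pin-transferred compound for 48 h at 37 °C; ATP-based luminescence after 10 min room-temperature reagent incubation reported viability.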
Hits are given with their value. Calls follow the shape of the dose curve; as a rule, active = well fitted curve in the direction sought with a large enough effect; inconclusive = small, poorly fitted or top-dose-only effect, or another doubt; inactive = no such curve, though single readings can be large; an effect the other way counts as inactive or inconclusive.

Results for Cc1ccc(/C=C/C(=O)Nn2cnnc2)cc1 ?
HepG2 tox: inactive; TDP1 cell noCPT: 15µM; TDP1 cell CPT: inconclusive; TGFb SMAD3 inh: inactive; HT1080NT lethal: inconclusive; HT1080 IDH1KD tx: inconclusive

How did COc1ccc(CNC(=O)Cn2ccc3cc(S(=O)(=O)N4CCCCC4)ccc32)c(OC)c1 do in these assays?
HepG2 tox: inactive; TDP1 cell noCPT: inactive; TDP1 cell CPT: 23µM; TGFb SMAD3 inh: inactive

How did C=C1C(=O)OC2CC1C(OC(C)=O)CC(C)=CCCC(C)=CCC[C@@]2(C)O (some centres not stated) do in these assays?
TDP1 cell noCPT: 3.3µM; TDP1 cell CPT: 2.9µM

How did O=c1ccn([C@@H]2O[C@H](CNCc3ccccc3OCc3ccc(Cl)cc3Cl)[C@@H](O)[C@H]2O)c(=O)[nH]1 do in these assays?
HepG2 tox: inactive; TDP1 cell noCPT: inconclusive; TDP1 cell CPT: 20.6µM; TGFb SMAD3 inh: inconclusive; HT1080NT lethal: inactive; HT1080 IDH1KD tx: inactive

What do the screens show for `Cn1cc(-c2nc3cnc(N4CCNCC4)nc3n(C)c2=O)c2ccccc21`?
TDP1 cell noCPT: 5.8µM; TDP1 cell CPT: 5.2µM

What do the screens show for `CC(=O)N/C(=N\c1nc(C)cc(C)n1)Nc1ccc(Cl)cc1Cl`?
HepG2 tox: inactive; TDP1 cell noCPT: inactive; TDP1 cell CPT: inactive; TGFb SMAD3 inh: inactive; HT1080NT lethal: inactive; HT1080 IDH1KD tx: inactive

Results for C=CCn1c(=O)c2c3c(sc2n2c(Nc4ccc(C(=O)OCC)cc4)nnc12)CCCC3 ?
HepG2 tox: inactive; TDP1 cell noCPT: 12µM; TDP1 cell CPT: 13µM; TGFb SMAD3 inh: inactive; HT1080NT lethal: inactive; HT1080 IDH1KD tx: inactive

Results for CCOc1ccc(CCNC(=O)c2cccc(S(=O)(=O)N3CCCC3)c2)cc1OCC ?
HepG2 tox: inactive; TDP1 cell noCPT: inconclusive; TDP1 cell CPT: inconclusive; TGFb SMAD3 inh: inactive; HT1080NT lethal: inactive; HT1080 IDH1KD tx: inactive

Results for O=C1NC[C@@H](Cc2ccc(O)cc2)N(CC2CCCCC2)C1=O ?
HepG2 tox: inactive; TDP1 cell noCPT: inactive; TDP1 cell CPT: inactive; TGFb SMAD3 inh: inactive; HT1080NT lethal: inactive; HT1080 IDH1KD tx: inactive

How did CN(C)CCC=C1c2ccccc2C=Cc2ccccc21 do in these assays?
HepG2 tox: inactive; TDP1 cell noCPT: 15µM; TDP1 cell CPT: inconclusive; TGFb SMAD3 inh: inactive; HT1080NT lethal: inconclusive; HT1080 IDH1KD tx: inconclusive

Results for Cc1cccc(COCC(Cc2ccccc2)N2CCN(C(=O)c3cccc(C)c3)CCC2=O)c1 (configuration not stated) ?
HepG2 tox: inactive; TDP1 cell noCPT: inconclusive; TDP1 cell CPT: inconclusive; TGFb SMAD3 inh: inconclusive; HT1080NT lethal: inactive; HT1080 IDH1KD tx: inactive

How did CCc1cccc(-n2c(=O)c3cccnc3n2CC(=O)Nc2c(C)cc(C)cc2C)c1 do in these assays?
HepG2 tox: inactive; TDP1 cell noCPT: 23.1µM; TDP1 cell CPT: inconclusive; TGFb SMAD3 inh: inactive

What do the screens show for `CCC(C(=O)Nc1ccc(C(C)=O)cc1)n1cnc2nc3c(cc2c1=O)CCCC3` (configuration not stated)?
HepG2 tox: inactive; TDP1 cell noCPT: inconclusive; TDP1 cell CPT: inactive; TGFb SMAD3 inh: inactive

Results for Cc1cccc(C)c1NC(=O)CNC(=O)c1c(-c2ccccc2)noc1C ?
HepG2 tox: inactive; TDP1 cell noCPT: inactive; TDP1 cell CPT: inactive; TGFb SMAD3 inh: inactive; HT1080NT lethal: inactive; HT1080 IDH1KD tx: inactive

How did O=C(CSc1nc2ccccc2c2nc(-c3ccccc3)nn12)Nc1ccc(F)cc1 do in these assays?
HepG2 tox: inactive; TDP1 cell noCPT: 14.6µM; TDP1 cell CPT: inconclusive; TGFb SMAD3 inh: inactive

What do the screens show for `O=[N+]([O-])c1ccc(-c2cnc(SCc3ccccc3Cl)[nH]2)cc1`?
HepG2 tox: inactive; TDP1 cell noCPT: inactive; TDP1 cell CPT: inactive; TGFb SMAD3 inh: inactive; HT1080NT lethal: inconclusive; HT1080 IDH1KD tx: inconclusive

What do the screens show for `CCc1noc(C)c1C(=O)Oc1ccc(N(C)S(=O)(=O)c2ccc(C)cc2)cc1`?
HepG2 tox: inactive; TDP1 cell noCPT: 2.6µM; TDP1 cell CPT: 18µM; TGFb SMAD3 inh: inconclusive; HT1080NT lethal: inactive; HT1080 IDH1KD tx: inactive

How did COc1cc(/C=C/C(=O)OCC(=O)N2c3ccccc3NC(=O)C2(C)C)cc(OC)c1OC do in these assays?
HepG2 tox: inactive; TDP1 cell noCPT: 10.3µM; TDP1 cell CPT: 18.4µM; TGFb SMAD3 inh: inconclusive; HT1080NT lethal: inconclusive; HT1080 IDH1KD tx: inconclusive

What do the screens show for `COc1ccc(C)c2sc(N(CCN(C)C)C(=O)c3ccc4ccccc4c3)nc12`?
HepG2 tox: inactive; TDP1 cell noCPT: inconclusive; TDP1 cell CPT: 18.4µM; TGFb SMAD3 inh: inactive; HT1080NT lethal: inconclusive; HT1080 IDH1KD tx: inactive

Results for CC(=O)c1ccc2c(c1)C1C=CCC1C(c1ccncc1)N2 (configuration not stated) ?
HepG2 tox: inactive; TDP1 cell noCPT: inconclusive; TDP1 cell CPT: inactive; TGFb SMAD3 inh: inactive; HT1080NT lethal: inactive; HT1080 IDH1KD tx: inactive

Results for Cc1ccc(CCNC(=O)c2sc3ncccc3c2-n2c(C)ccc2C)cc1 ?
HepG2 tox: inactive; TDP1 cell noCPT: 6.5µM; TDP1 cell CPT: 12µM; TGFb SMAD3 inh: 11µM

Results for CCCCCCN1CCN(C2CN(Cc3ccc([N+](=O)[O-])cc3)S(=O)(=O)C2)CC1 (configuration not stated) ?
HepG2 tox: inactive; TDP1 cell noCPT: inconclusive; TDP1 cell CPT: inconclusive; TGFb SMAD3 inh: inconclusive; HT1080NT lethal: inactive; HT1080 IDH1KD tx: inactive

How did CCc1c(-c2ccc(Cl)cc2)ncn1Cc1cccc(-c2ccccc2)c1 do in these assays?
TDP1 cell noCPT: 7.3µM; TDP1 cell CPT: 6.5µM; HT1080NT lethal: inconclusive; HT1080 IDH1KD tx: inconclusive
